Screening results: PubChem, National Center for Advancing Translational Sciences (NCATS)
The entries come from a sample that favours hits as a whole.
Pf Dd2 inh – Plasmodium falciparum Dd2 growth inhibition; P. falciparum Dd2 growth, SYBR Green, 72 h; AID 1347417; Potency, µM (top dose mostly 28.9 µM), for inactives: at the top dose activity, negative = inhibition, hits mostly inhibitors; hit rate 4.3% among 120,000; active = well fitted inhibition curve with a large enough effect;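 note: plate controls were DMSO vehicle for no effect and reference drug for full effect; nearly all actives have a fitted effect of over 65% in size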
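Readout: SYBR Green fluorescence, 485 nm excitation, 535 nm emission, after ~16 h lysis at 37C. Before that, Dd2-infected red cells (2.5% hematocrit) grew 72 h with compound, 29 uM top final concentration.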
Starred values were filed as active, the others as inactive; i = inactive; [ ] = remark or other dose. Potency is the fitted concentration of half-maximal effect.

SMILES | Pf Dd2 inh
CCOc1ccc(C(=O)N2CCC3(CC2)NC(=O)N(Cc2ccccc2)C3=O)cc1 | 13%
O=C(O)c1ccc(CN[C@@H]2CO[C@H](CNS(=O)(=O)c3ccccc3)[C@H]2O)cc1 | -2%[44.1 µM]
COCCN[C@H]1[C@@H]2OC[C@@H](O2)[C@@H](NC(=O)Nc2cccc(C#N)c2)[C@@H]1O | i
Cc1ccc(CN2C[C@@H]3C(=O)N(Cc4ccc5c(c4)OCO5)C(=O)[C@@H]3C2)cc1 | -22%
COc1cc(Cl)c(C)cc1NC(=O)CN1C(=O)C(c2ccccc2)=NC12CCCC2 | 11µM*
Cc1cc(Cl)cc(Cl)c1CNCC1(O)CCCNC1 (stereo not drawn) | 7.9µM*
CN1C(=O)CO[C@H]2CN(Cc3ccc(Cl)cc3)C[C@H]21 | -25%[44.1 µM]
O=C(NCc1ccc(F)cc1)c1ccc2c(c1)N(Cc1ccc(F)cc1Cl)C(=O)CS2 | i
CCn1cc2nc(SCc3cc(C)ccc3C)n(Cc3ccc(C)cc3)c(=O)c2n1 | 10µM*
CC(C)OCCCNC(=O)c1nn(C)c2c1CSc1ccccc1-2 | -23%
O=C(NC1CCCCC1)O[C@@H]1CO[C@H]2[C@@H]1OC[C@@H]2n1nnnc1SCc1ccco1 | i
Fc1ccc(-c2cc(-c3ccccc3)c3c(n2)-c2ccccc2OC3)cc1 | i
CCN(CC)C(=O)[C@@H]1C[C@H](N)CN1C(=O)c1cc2ccccc2n(C)c1=O | -16%
CCOC(=O)C1CCN(C(=O)c2c[nH]c3ncccc23)CC1 | 0%[44.1 µM]
CCOc1cccc(-c2noc(-c3ncn4c3COC(c3ccc(F)cc3)C4)n2)c1 (stereo not drawn) | -23%
COC(=O)c1cc2n(n1)CCN(C(=O)c1cccc3c1OCC3)C2 | 18%
Cc1cccc(C(=O)N2CCCCCCNC(=O)CC2)c1 | -14%
CCO[C@H]1CN(Cc2cnc(-c3cccs3)nc2)C[C@@H]1O | -4%
O=C(Cc1ccccc1Cl)N1CCC2(CC1)CC(O)CCO2 (stereo not drawn) | 5%
CC(CCn1cccn1)NC(=O)c1ccc(OC2CCN(C(=O)C3CC3)CC2)cc1 (stereo not drawn) | -2%
O=C(c1ccccn1)N1CCCC(CN2CCCC2)CC1 (stereo not drawn) | 26%
Cc1ccc(C)c(NC(=O)C2CCN(c3ncnc4c3nc3n4CCCCC3)CC2)c1 | 15%
CNC(=O)[C@H]1C[C@H](Oc2ccccc2)CN1C(=O)c1ccc(Cc2c(C)noc2C)o1 | -8%
COc1cccc(NC(=O)Cn2nc(N3CCN(c4ccccc4)CC3)ccc2=O)c1 | -10%
CNC(=O)c1cc(-c2cccnc2)cc2c1OCCN2Cc1cccnc1 | i
SMILES | Pf Dd2 inh
O=C1NC2(CCN(C(=O)c3cccnc3)C2)Oc2ccccc21 (stereo not drawn) | -5%[44.1 µM]
CC1=C[C@@H](CNCCN(C)C)[C@H](C(C)C)C[C@H]1Cc1nnc(C)o1 | i
CCCNC(=O)CC(c1ccc(OC)c(OC)c1)c1c[nH]c2c(CC)cccc12 (stereo not drawn) | -11%
CS(=O)(=O)Nc1ccc(C2(C(=O)NCc3ccc4c(c3)OCO4)CCCCC2)cc1 | i
COc1ccc(N2CCN(C(CNC(=O)CC(C)C)c3ccc4c(c3)OCO4)CC2)cc1 (stereo not drawn) | 5.6µM*
CCc1cccc(CC)c1NC(=O)C1CCC(CNS(=O)(=O)c2cccc3nsnc23)CC1 (stereo not drawn) | 3.2µM*
CN(CCc1ccccn1)C(=O)CCC[C@@H]1[C@H]2CCCN3CCC[C@@H](CN1C)[C@@H]23 | i
CC(C)(C)C(=O)Nc1nc2c(s1)C[C@@H]1[C@](C)(CO)[C@H](O)CC[C@@]1(C)[C@@H]2CC(=O)Nc1cccc(O)c1 | 8.9µM*
Cc1ccc(-n2c(=O)c3cccnc3n2CC(=O)Nc2cccc(C)c2C)cc1 | 3.5µM*
COc1cc(CN2CCN(Cc3cnc(SC)nc3)CC2CCO)cc(OC)c1 (stereo not drawn) | i
CC(=O)N1CCC2(CC1)OC(=O)C(C)=C2C(=O)Nc1ccccc1C(F)(F)F | 14%
Cn1cc(C(=O)NCC(=O)N2CCCCCNC(=O)CC2c2ccccc2)cn1 (stereo not drawn) | 3%
CC(C)N1CC(Oc2cccc(C(=O)N3CCOCC3)c2)C1 | i
O=C1NC(=NC2CCCC2)C2(CCN(Cc3cccnc3)CC2)N1c1cc(F)cc(F)c1 | -68%
CS(=O)(=O)c1ccc(CN2CCOC[C@H]2c2ncc(-c3cccc(Cl)c3)[nH]2)cc1 | i
O=C1NCCCCCN(C(=O)C2CCCCC2)[C@H]2CCCC[C@@H]12 | i
CCn1nccc1C(=O)N1CCC2(CC1)CC(c1nc(C)no1)N(C)C2 (stereo not drawn) | 13%
O=C(Nc1ccc(C(F)(F)F)cc1)C1CCC(CNS(=O)(=O)c2cccc3nsnc23)CC1 (stereo not drawn) | 2.8µM*
COc1ccc(CN2CCC3(CC2)COc2ccccc2NC3=O)cc1 | -15%
COc1ccccc1CNC(=O)CCC1CCCN(S(=O)(=O)c2ccccc2F)C1 (stereo not drawn) | i
COc1cc(OC)cc(-c2onc(C)c2C(=O)NC(C)CCc2ccccc2)c1 (stereo not drawn) | i
COc1ccc(C2C=C(c3ccccc3)Nc3nc(NC(=O)c4cccc([N+](=O)[O-])c4)nn32)cc1 (stereo not drawn) | 8.9µM*
COc1ccc2c(c1)CN(C(C)=O)CC[C@H]1COC(=O)N21 | 24%[44.1 µM]
O=C1c2cnc(-c3cccc(C(F)(F)F)c3)nc2OCCN1CC1CC1 | -24%[44.1 µM]
COc1cccc(CC(=O)N2CCCCCCNC(=O)CC2)c1 | -15%
SMILES | Pf Dd2 inh
CC(=O)c1cccc(-n2c(=O)c3c4c(sc3n(CC(=O)Nc3ccccc3F)c2=O)CN(C(C)=O)CC4)c1 | 17%
COc1ccccc1CC(=O)N1CCC2(CC1)N=C(c1ccc(Cl)cc1)NO2 | -35%
O=C(NCCN1CCCCC1)c1cc2c(s1)CCN(C(=O)c1ccc(Cl)cc1)C2 | -5%
O=C1N(Cc2ccccc2F)CCOC12CCN(Cc1ccc(F)cc1F)CC2 | 2.5µM*
CCS(=O)(=O)N(C1CC1)C1CCOC2(CCN(C(=O)c3cccc(F)c3)CC2)C1 (stereo not drawn) | -18%
Cc1ccc(C)c(CSc2ccc3nnc(CCNS(=O)(=O)c4ccccc4)n3n2)c1 | -4%
O=C1CCC(C(=O)N2CCN(c3ccc(Cl)cn3)CC2)CN1CCc1ccccn1 (stereo not drawn) | -13%
c1ccc(-c2ccccc2Nc2cnc3ccc(-n4ccnc4)nn23)cc1 | i
COC(=O)c1ccc(OCC2c3cc(OC)c(OC)cc3CCN2C(=O)c2ccccc2C)cc1 (stereo not drawn) | 11µM*
O=C1Nc2ccc(-c3ccccc3F)cc2C(=O)N2C[C@H](O)C[C@@H]12 | i
O=C(CN1CC2CC(C1)[C@H]1CCCC(=O)N1C2)NC1CCCC1 (stereo partly drawn) | -1%
CN(CC1CCOC1)S(=O)(=O)Cc1ccccc1 (stereo not drawn) | 14%[5.79 µM]
CC(C)N[C@H]1C[C@@H](Cc2cc(CN3CCOCC3)on2)C1(C)C | 23%[44.1 µM]
COc1ccccc1[C@@H]1CN(C(=O)CCc2ccncc2)C[C@H]1C(=O)O | -4%
O=C(Nc1ccccc1Cl)N1CCCC2(C1)Nc1cccnc1NC2=NC1CCCC1 (stereo not drawn) | i[5.79 µM]
CC(C)(C)OC(=O)N1CCC(c2c(C(=O)N3CCN(c4ccccc4F)CC3)cnn2C(C)(C)C)CC1 | 10µM*
